The values below come from PubChem BioAssay (Tox21).

Experiment [1] can be described thus: qHTS assay to identify small molecule antagonists of the peroxisome proliferator-activated receptor delta (PPARd) signaling pathway - cell viability counter screen (AID 743213; active = well fitted curve in the direction sought with a large enough effect in the repeat runs; an effect the other way counts as inactive or inconclusive; also: nearly all actives have a fitted effect of over 50% in size). Summed up:
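PPARd-bla HEK293H cells were treated with compounds plus agonist L165041 (300 nM final) for 17 h at 37 C. Viability was then read in the same wells by CellTiter-Glo luminescence after 30 min at room temperature.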
(In qHTS, concentration-response curves come from the screen itself.)

Experiment [2] can be described thus: qHTS assay to identify small molecule antagonists of the farnesoid-X-receptor (FXR) signaling pathway - cell viability counter screen (AID 743221; active = well fitted cell-killing curve with a large enough effect in the repeat runs, not every such curve was filed as active; also: nearly all actives have a fitted effect of over 50% in size). Summed up:
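Luminescence from CellTiter-Glo measures cytotoxicity in GeneBLAzer FXR-UAS-bla HEK 293T cells. Cells were exposed to compounds with 50 uM chenodeoxycholic acid (final) for 16 h at 37 C, in wells also used for the reporter readout.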

The nature of experiment [3]: qHTS assay to identify small molecule agonists of the NFkB signaling pathway (AID 1159509; active = well fitted curve in the direction sought with a large enough effect in the signal ratio in the repeat runs, not every such curve was filed as active; the % refers to the signal ratio; also: series mostly up to about 61 µM). Summed up: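 After overnight attachment, reporter cells received test compounds, DMSO or positive controls and were incubated 5 hr at 37 C. FRET substrate was then added for 1.5 hr at room temperature before dual-emission fluorescence reading.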
Experiment [4] in a line: qHTS assay to identify small molecule agonists of the NFkB signaling pathway - cell viability counter screen (AID 1159515). Also: series mostly up to about 61 µM; nearly all actives have a fitted effect of over 55% in size. The method in brief:
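Using the same wells as the NFkB reporter read, ME-180 NFkB-bla cells given compounds for 5 hr were assessed for viability via CellTiter-Glo, with luminescence taken after a 30 min room-temperature incubation.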

Experiment [5] in a line: qHTS assay to identify small molecule agonists of the endoplasmic reticulum stress response signaling pathway (AID 1159516; active = well fitted activation curve with a large enough effect in the signal ratio in the repeat runs, not every such curve was filed as active; the % refers to the signal ratio). Summed up: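 An ESRE-bla HeLa cell assay: compounds were pin-transferred from DMSO onto overnight-plated cells and left 5 hr at 37 C. Substrate was then loaded for 2 hr at room temperature before reading fluorescence at 460 nm and 530 nm.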
Experiment [6] is described as follows: qHTS assay to identify small molecule agonists of the endoplasmic reticulum stress response signaling pathway - cell viability counter screen (AID 1159517).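 Also: HeLa cells carrying an ER stress response element beta-lactamase reporter; series mostly up to about 61 µM; nearly all actives have a fitted effect of over 50% in size.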 Summed up: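 Counter-screen wells were identical to the reporter wells. Cells were plated at 1,500 per well and dosed for 5 hr, then read for luminescence 30 min after CellTiter-Glo addition.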
Experiment [7] is described as follows: qHTS assay to identify small molecule agonists of the AP-1 signaling pathway - cell viability counter screen (AID 1159525). Also: nearly all actives have a fitted effect of over 55% in size. Summed up:
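AP-1-bla ME-180 cells in Opti-MEM with 0.5% dialyzed FBS, compound exposure 5 h at 37 C in 15-point titration. Viability read in the same wells as ATP content by CellTiter-Glo luminescence, normalised to tetra-n-octylammonium bromide and DMSO controls.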

The nature of experiment [8]: qHTS assay to identify small molecule agonists of the AP-1 signaling pathway (AID 1159526).
Experiment [9] addresses Peroxisome proliferator-activated receptor delta (Homo sapiens) (UniProt Q03181). Kind of experiment: qHTS assay to identify small molecule agonists of the peroxisome proliferator-activated receptor delta (PPARd) signaling pathway (AID 743212). The method in brief:
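Quantitative high-throughput agonist screen in a HEK293H beta-lactamase reporter line under UAS control. Compounds in DMSO, at 37 C. Fluorescence read after 2 h with FRET substrate at room temperature.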

For experiment [10] the target is unchanged. Kind of experiment: qHTS assay to identify small molecule antagonists of the peroxisome proliferator-activated receptor delta (PPARd) signaling pathway (AID 743215; active = well fitted inhibition curve with a large enough effect in the signal ratio in the repeat runs, not every such curve was filed as active; the % refers to the signal ratio;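 also: cells stimulated with agonist L165041 at 300 nM final during compound exposure; series mostly up to about 62 µM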). Summed up: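 HEK293H UAS-bla, PPARd; agonist L165041 300 nM final with cpd in DMSO; 37 C 17 h; FRET substrate, RT 2 h; fluorescence intensity.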
Experiment [11] can be described thus: qHTS assay to identify small molecule agonists of the farnesoid-X-receptor (FXR) signaling pathway - cell viability counter screen (AID 743218; active = well fitted curve in the direction sought with a large enough effect in the repeat runs; an effect the other way counts as inactive or inconclusive; also: nearly all actives have a fitted effect of over 45% in size). The method in brief:
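Parallel cytotoxicity test: compound-treated (16 h, 37 C) HEK 293T FXR-bla reporter cells were lysed with CellTiter-Glo and luminescence recorded.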

Experiment [12] in a line: qHTS assay to identify small molecule agonists of the vitamin D receptor (VDR) signaling pathway - cell viability counter screen (AID 743224; active = well fitted curve in the direction sought with a large enough effect in the repeat runs; an effect the other way counts as inactive or inconclusive; also: series mostly up to about 63 µM; nearly all actives have a fitted effect of over 50% in size). Summed up:
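Plated VDR-bla cells (4 h, 37C) received compound, incubated 16 h, then LiveBLAzer substrate 2 h RT; CellTiter-Glo added afterwards, luminescence read at 30 min.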

Experiment [13] has as its target Retinoic acid receptor RXR-alpha (Homo sapiens) (UniProt P19793). Kind of experiment: qHTS assay to identify small molecule agonists of the RXR signaling pathway (AID 1159527). Also: nearly all actives have a fitted effect of over 35% in size. Also: potency is read from the fitted curve at half-maximal effect. The method in brief: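 Read-out: beta-lactamase FRET ratio (405 nm excitation, 460 and 530 nm emission) after 2 hr substrate loading at room temperature. Cells were RXR-alpha-UAS-bla HEK 293T treated with compounds for 16 hr in 2% charcoal-stripped FBS medium.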

Experiment [14] can be described thus: qHTS assay to identify small molecule antagonists of the vitamin D receptor (VDR) signaling pathway - cell viability counter screen (AID 743225; active = well fitted curve in the direction sought with a large enough effect in the repeat runs; an effect the other way counts as inactive or inconclusive; also: nearly all actives have a fitted effect of over 50% in size). The method in brief:
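Read-out: CellTiter-Glo luminescence measured 30 min after reagent addition at room temperature. Cells were VDR-bla HEK 293T exposed 16 h at 37C, 5% CO2, to compound with 3 nM final calcitriol agonist.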

Experiment [15] concerns the target Vitamin D3 receptor (Homo sapiens) (UniProt P11473). As to the kind of experiment: qHTS assay to identify small molecule agonists of the vitamin D receptor (VDR) signaling pathway (AID 743222). The method in brief:
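In VDR-bla cells, compound-induced beta-lactamase expression is quantified by FRET substrate fluorescence. Treatment lasts 16 h at 37C; substrate develops 2 h at room temperature.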

For experiment [16] the target is unchanged. Kind of experiment: qHTS assay to identify small molecule antagonists of the vitamin D receptor (VDR) signaling pathway (AID 743223; active = well fitted inhibition curve with a large enough effect in the signal ratio in the repeat runs, not every such curve was filed as active; the % refers to the signal ratio). The method in brief: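 Antagonist mode uses 1alpha,25-dihydroxyvitamin D3 at 3 nM final as stimulus. VDR-bla cells receive compounds in DMSO, incubate 16 h at 37C, then a beta-lactamase FRET substrate for 2 h at room temperature before fluorescence measurement.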

The target in experiment [17] is Nuclear receptor ROR-gamma (Homo sapiens) (UniProt P51449). As to the kind of experiment: qHTS assay to identify small molecule antagonists of the retinoid-related orphan receptor gamma (ROR-gamma) signaling pathway (AID 1159521; active = well fitted curve in the direction sought with a large enough effect in the repeat runs; an effect the other way counts as inactive or inconclusive). Summed up:
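CHO Tet-on RORγ, RORE-luc reporter. Cpd 2 h pre-incubation, then dox hyclate 1 uM final, 16 h, 37 C/5% CO2. ONE-Glo luminescence; decrease = antagonist.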

Experiment [18] has as its target Bile acid receptor (Homo sapiens) (UniProt Q96RI1). As to the kind of experiment: qHTS assay to identify small molecule antagonists of the farnesoid-X-receptor (FXR) signaling pathway (AID 743217; active = well fitted inhibition curve with a large enough effect in the signal ratio in the repeat runs, not every such curve was filed as active; the % refers to the signal ratio). The method in brief:
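GeneBLAzer FXR-UAS-bla HEK 293T, CDCA-stimulated (50 uM final). Compound treatment 16 h, 37 °C. Detection: beta-lactamase cleavage of B/G FRET substrate, fluorescence.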

For experiment [19] the target is unchanged. As to the kind of experiment: qHTS assay to identify small molecule agonists of the farnesoid-X-receptor (FXR) signaling pathway (AID 743220; active = well fitted activation curve with a large enough effect in the signal ratio in the repeat runs, not every such curve was filed as active; the % refers to the signal ratio). Summed up: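 Beta-lactamase reporter under UAS control in GeneBLAzer FXR HEK 293T cells (5000/well) measured with LiveBLAzer FRET substrate after 2 h at room temperature. Compound exposure lasted 16 h at 37C.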

A short description of experiment [20]: qHTS assay to identify small molecule antagonists of the retinoid-related orphan receptor gamma (ROR-gamma) signaling pathway - cell viability counter screen (AID 1159520; active = well fitted curve in the direction sought with a large enough effect in the repeat runs; an effect the other way counts as inactive or inconclusive; also: nearly all actives have a fitted effect of over 50% in size). The method in brief:
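Tet-on ROR gamma CHO cells were given compounds for 2 hr, then doxycycline hyclate at 1 uM final, and incubated 16 hr at 37 C. Viability was measured as ATP content by CellTiter-Glo luminescence.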

Several values for one entry are separate records, joined by “and”; a condition that tells them apart may be missing. Equal entries are not always repeated. Records with an inconclusive call do not appear. Some structures have more than one record in an assay (separate samples or runs), and their calls can disagree. Activity calls are given as the source filed them. Unless noted, calls follow the shape of the full dose curve.

Sequence of Bile acid receptor (Homo sapiens) (Q96RI1 whole entry, looked up): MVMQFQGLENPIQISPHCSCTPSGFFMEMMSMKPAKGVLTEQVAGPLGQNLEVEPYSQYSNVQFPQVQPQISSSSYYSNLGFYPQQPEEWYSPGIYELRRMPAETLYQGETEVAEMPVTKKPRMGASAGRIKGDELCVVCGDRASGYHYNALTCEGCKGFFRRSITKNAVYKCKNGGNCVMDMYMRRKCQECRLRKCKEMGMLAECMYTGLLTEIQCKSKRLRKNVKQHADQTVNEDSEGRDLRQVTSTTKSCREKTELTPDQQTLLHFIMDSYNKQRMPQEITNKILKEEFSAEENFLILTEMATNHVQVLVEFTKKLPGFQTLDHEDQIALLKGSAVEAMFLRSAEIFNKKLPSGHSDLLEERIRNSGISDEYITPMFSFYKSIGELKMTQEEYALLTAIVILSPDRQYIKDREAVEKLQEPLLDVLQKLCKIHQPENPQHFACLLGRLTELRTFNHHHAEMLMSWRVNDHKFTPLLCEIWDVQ
Sequence of Vitamin D3 receptor (Homo sapiens) (P11473 whole entry, looked up): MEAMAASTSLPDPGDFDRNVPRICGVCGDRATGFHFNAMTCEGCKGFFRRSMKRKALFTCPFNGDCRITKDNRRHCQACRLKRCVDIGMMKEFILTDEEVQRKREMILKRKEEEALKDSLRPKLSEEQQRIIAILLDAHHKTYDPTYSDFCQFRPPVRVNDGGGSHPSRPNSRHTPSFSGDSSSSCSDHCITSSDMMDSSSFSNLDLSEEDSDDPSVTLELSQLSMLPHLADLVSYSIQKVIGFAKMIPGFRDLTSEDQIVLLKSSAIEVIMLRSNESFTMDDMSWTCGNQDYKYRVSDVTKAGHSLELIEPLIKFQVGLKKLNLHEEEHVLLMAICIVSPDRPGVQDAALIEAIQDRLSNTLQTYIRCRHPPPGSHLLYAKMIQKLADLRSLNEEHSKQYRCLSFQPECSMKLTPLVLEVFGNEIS
Sequence of Retinoic acid receptor RXR-alpha (Homo sapiens) (P19793 whole entry, looked up): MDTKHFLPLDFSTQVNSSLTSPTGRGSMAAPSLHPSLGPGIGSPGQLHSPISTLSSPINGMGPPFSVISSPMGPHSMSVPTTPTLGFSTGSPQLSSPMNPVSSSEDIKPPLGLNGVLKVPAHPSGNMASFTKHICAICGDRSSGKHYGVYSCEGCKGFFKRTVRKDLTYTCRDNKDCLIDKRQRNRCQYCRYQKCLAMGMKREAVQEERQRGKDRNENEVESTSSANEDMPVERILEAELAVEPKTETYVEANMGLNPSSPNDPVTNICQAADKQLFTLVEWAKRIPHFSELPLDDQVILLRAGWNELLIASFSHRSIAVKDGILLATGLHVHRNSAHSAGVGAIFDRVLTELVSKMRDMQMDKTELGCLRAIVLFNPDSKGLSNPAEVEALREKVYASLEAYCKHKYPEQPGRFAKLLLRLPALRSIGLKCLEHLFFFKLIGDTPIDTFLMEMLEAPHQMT
Sequence of Peroxisome proliferator-activated receptor delta (Homo sapiens) (Q03181 whole entry, looked up): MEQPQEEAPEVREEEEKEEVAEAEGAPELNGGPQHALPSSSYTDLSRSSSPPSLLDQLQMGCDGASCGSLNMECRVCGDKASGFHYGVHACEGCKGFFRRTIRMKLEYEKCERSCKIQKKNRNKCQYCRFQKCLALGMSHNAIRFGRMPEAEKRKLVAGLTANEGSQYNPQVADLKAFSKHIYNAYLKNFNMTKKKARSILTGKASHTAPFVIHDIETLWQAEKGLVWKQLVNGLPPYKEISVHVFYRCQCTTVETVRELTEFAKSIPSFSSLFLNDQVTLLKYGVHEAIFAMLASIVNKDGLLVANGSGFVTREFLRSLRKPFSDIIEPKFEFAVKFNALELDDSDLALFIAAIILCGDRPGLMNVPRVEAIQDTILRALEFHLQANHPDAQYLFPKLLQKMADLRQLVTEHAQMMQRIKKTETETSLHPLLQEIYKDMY

With `CCc1ccc(CCOc2ccc(CC3SC(=O)NC3=O)cc2)nc1` (stereo unspecified), the compound was classed as inactive in [1], in experiment [3], in experiment [4], in experiment [5], in experiment [6] and in experiment [8]. The Potency entry in experiment [2] and in experiment [7] was “inactive” each time.
Turning to `O=C1CCC(N2C(=O)c3ccccc3C2=O)C(=O)N1` (stereo unspecified), the call in [9], in experiment [1], in experiment [3], in experiment [4], in experiment [5] and in experiment [6] was inactive. In addition, the call in [8] was inactive. In addition, the Potency result in [10], in experiment [11], in experiment [2], in [12], in [7] and in experiment [13] was “inactive” in each case.
Consider `C#CCN(C)Cc1ccccc1`, for which the compound was called inactive in experiment [9], in [1], in experiment [14], in experiment [3], in experiment [4] and in experiment [5]. For the same compound, the compound was classed as inactive in [6] and in [8]. Also, the Potency entry in experiment [11], in [12] and in [7] was “inactive” throughout.
Consider `CCCCC(CC)COC(=O)CS` (stereo unspecified), for which the compound was classed as inactive in experiment [1], in [15], in experiment [16], in experiment [14], in [3] and in experiment [4]. The outcome in [5], in [6] and in [8] was inactive. For the same compound, the Potency entry in experiment [11], in [2], in [12] and in [7] was “inactive” throughout.
As to `c1c[nH]cn1`, the outcome in experiment [9], in experiment [1], in experiment [15], in [16], in experiment [14] and in experiment [3] was inactive. In addition, the compound was called inactive in experiment [4], in experiment [5], in experiment [6] and in experiment [8]. The Potency entry in experiment [11], in [2], in experiment [12], in [17] and in [7] was “inactive” each time.
Turning to `COc1ccc2cc([C@H](C)C(=O)O)ccc2c1`, the call in [1], in experiment [15], in experiment [16], in experiment [14], in experiment [3] and in [4] was inactive. For the same compound, the outcome in experiment [5], in experiment [6] and in experiment [8] was inactive. Also, the Potency entry in experiment [11], in [2], in [17] and in experiment [7] was “inactive” each time.
For `CCCCCCCCCCCCCCCO`, the call in [9], in experiment [1], in [18], in experiment [19], in [15] and in experiment [16] was inactive. The outcome in experiment [3], in experiment [4], in experiment [5], in experiment [6] and in experiment [8] was inactive. The Potency entry in [11], in experiment [12], in experiment [17] and in experiment [7] was “inactive” each time.
`CCCCCCCCCCCCOCCO`: the outcome in experiment [1], in experiment [14], in [3], in experiment [4], in experiment [5] and in experiment [6] was inactive. In addition, the compound was classed as inactive in [8]. Also, the Potency entry in experiment [11], in experiment [2], in experiment [12], in experiment [17] and in experiment [7] was “inactive” each time.
`CCOC(=O)NNc1nncc2ccccc12`: the result in [9], in experiment [1], in [18], in experiment [19], in [15] and in experiment [16] was inactive. In addition, the call in experiment [14], in [3], in experiment [4], in experiment [5], in [6] and in experiment [8] was inactive. Further, the Potency entry in experiment [10], in [7] and in [13] was “inactive” in each case.
`CC(C)(C)[C@@H](O)[C@@H](Cc1ccc(Cl)cc1)n1cncn1`: the call in [9], in [1], in [18], in [19], in experiment [15] and in experiment [16] was inactive. Besides, the result in [14], in [3], in [4], in [5], in experiment [6] and in [8] was inactive. In addition, the Potency result in [11], in [2], in experiment [12], in experiment [17] and in experiment [7] was “inactive” in each case.
As for `C/C=C1/CC2C=CC1C2` (stereo unspecified), the compound was called inactive in experiment [9], in experiment [1], in [15], in experiment [16], in [14] and in experiment [4]. The result in experiment [5], in [6] and in experiment [8] was inactive. The Potency entry in experiment [11], in experiment [12], in experiment [20] and in experiment [7] was “inactive” throughout.
Turning to `Nc1cc([N+](=O)[O-])ccc1O`, the compound was classed as inactive in experiment [9], in [1], in experiment [15], in [16], in experiment [14] and in experiment [3]. Further, the call in experiment [4], in [5], in experiment [6] and in [8] was inactive. For the same compound, the Potency result in experiment [11], in [2], in experiment [12], in experiment [17] and in experiment [7] was “inactive” throughout. Also, the Potency result in experiment [13] was “inactive and 9.72 µM (active)”.
